The campaign covered roughly 5,500 compounds. About 2,000 (36%) were called active. Another 18% or so got no clear call; they are omitted. No stated cut-off is given here; in the data, active means normalized growth mostly below about 0.91 (no sharp cut-off); inconclusive means no clear call, values can overlap the other calls; inactive means mostly above about 0.92. The list shows a part of the results.
Test: chemical genetic growth profiling, strain panel (AID 1159580);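 further: tested at 20 µM; growth read once vehicle control cultures reached saturation at 30 °C; 1 = growth at the plate median or of vehicle wells; lower values mean less growth of the strain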
Conditions: S. cerevisiae deletion strains, growth OD

Measured: normalized growth

CN(Cc1cnc2nc(N)nc(N)c2n1)c1ccc(C(=O)N[C@H](CCC(=O)O)C(=O)O)cc1
inactive: locus YAL040C, strain CLN3, hits give low values 1 | locus YER002W, strain NOP16, hits give low values 0.996 | locus YNL175C, strain NOP13, hits give low values 1 | locus YNL197C, strain WHI3, hits give low values 1.01 | locus YNL224C, strain SQS1, hits give low values 0.981 | locus YOR083W, strain WHI5 (second series), hits give low values 1.04 | locus YPL241C, strain CIN2, hits give low values 0.984
